Test results taken from publication PMC5540273 (PLoS ONE, 2017).

The compounds below were run on T1, MST2. Details: concentration: 1 μM,replicates: in singlicate; n = 1.
T1 construct: gene STK3
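Note: KINOMEscan kinase panel screen.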

Row | SMILES | %Inh [%]
1 | O=C(Nc1cccc(Oc2ccc3nccn3n2)c1)Nc1cccc(C(F)(F)F)c1 | 0
2 | CN(c1ccccc1CNc1nc(Nc2ccc3c(c2)CC(=O)N3)ncc1C(F)(F)F)S(C)(=O)=O | 70
3 | NC(=O)c1ccc(-c2cc3ncnc(SCC(=O)O)c3s2)cc1 | 0
4 | Cn1ccc2ncnc(Oc3ccc(NC(=O)Nc4cc(C(C)(C)C)on4)c(Cl)c3)c21 | 0
5 | COC(=O)Nc1nc2cc(Oc3ccc(NC(=O)Nc4cc(C(F)(F)F)ccc4Cl)cc3)ccc2[nH]1.Cl [GW697465] | 0
6 | COc1cc2c(Nc3ccc(NC(=O)c4ccccc4)cc3)ncnc2cc1OCCCN1CCOCC1 [GSK301329] | 0
7 | C[C@@H]1CNc2c(sc3ccc4nc(-c5ccc(O)cc5)ccc4c23)C(=O)N1 | 42
8 | CN(c1cccc(CNc2nc(Nc3ccc4c(c3)CC(=O)N4)ncc2C(F)(F)F)c1)S(C)(=O)=O | 10
9 | O=C(Nc1ccc(Oc2ccc3nc(NC(=O)C4CC4)cn3n2)c(F)c1)c1cccn(-c2ccccc2)c1=O | 0
10 | Nc1nccc(-c2ccc3c(N)n[nH]c3c2)n1 [GSK1034945] | 0
11 | CNC(=O)c1ccccc1Nc1nc(Nc2cccc(CS(C)(=O)=O)c2)ncc1C.O=CO [GSK1520489] | 49
12 | C[C@@H](Oc1cc(-n2cnc3cc(-c4ccncc4)ccc32)sc1C(N)=O)c1ccccc1Cl [GSK479719] | 70
13 | N#Cc1cccc(C(=O)NC2CCN(c3ccnc(Nc4ccc(F)cc4)n3)C2)c1 (stereo not shown) [GSK1379708] | 0
14 | FC(F)(F)c1cc(Br)cc(Nc2nccc(-c3cnn4ncccc34)n2)c1 [GW810578] | 0
15 | NC(=O)Nc1sc(-c2ccc(F)cc2)cc1C(N)=O [GW789449] | 49
16 | CC(=O)Nc1ccc(-c2cc3ncnc(SCC(=O)O)c3s2)cc1 | 16
17 | Cc1cccc2c(-c3ccncc3)c(-c3ccc(F)cc3)nn12.Cl [GW461487] | 46
18 | O=C1NCCc2[nH]c(-c3ccncc3)cc21 | 20
19 | CCn1c(-c2nonc2N)nc2cncc(CNC3CCNCC3)c21.Cl [SB-747651] | 0

Row | SMILES | %Inh [%]
20 | O=c1[nH]cc(-c2ccc(O)cc2)c2sc(-c3ccncc3)cc12 [GSK1033723] | 7
21 | CCNCC(Cc1ccccc1)NC(=O)c1cc(Br)c(-c2ccnc3[nH]ccc23)s1.Cl.Cl (stereo not shown) [GSK1383280] | 0
22 | O=C(Nc1ccccc1)c1cccc(Oc2ccc3nccn3n2)c1 | 14
23 | Cl.c1ccc(Oc2ccc(Nc3ccnc4cc(-c5ccc(CN6CCNCC6)o5)ccc34)cc2)nc1 [GW567142] | 31
24 | Cl.Nc1n[nH]c2cc(-c3ccccn3)ccc12 [GSK2189892] | 0
25 | COc1ccc(Nc2nccc(N3CCC(NC(=O)c4cccc(C#N)c4)C3)n2)cc1 (stereo not shown) [GSK1379730] | 0
26 | CC(C(=O)NC1CCN(c2ccnc(Nc3ccc(F)cc3)n2)C1)c1ccc(Cl)cc1 (stereo not shown) [GSK1379713] | 0
27 | c1ccc(Oc2ccc(Nc3ccnc4ccc(-c5ccccn5)cc34)cc2)cc1 [GW407034] | 0
28 | CS(=O)(=O)c1cccc(CNc2nc(Nc3ccc4c(c3)[C@@H]3C[C@@H]4CNC3=O)ncc2C(F)(F)F)c1 | 18
29 | COc1cccc(OC)c1C(=O)Nc1cccc(-c2nn3ccccc3c2-c2ccnc(Nc3cccc(F)c3)n2)c1 [GSK361065] | 61
30 | COC(=O)c1cccc(NC(=O)NC2CCN(c3ccnc(Nc4cc(OC)c(OC)c(OC)c4)n3)C2)c1 (stereo not shown) [GSK1379767] | 2
31 | CC(C)c1nc(-c2cccc(NS(=O)(=O)c3ccccc3)c2)c(-c2ccnc(Nc3ccc4c(c3)CN(C)CC4)n2)s1 [GSK1649598] | 26
32 | C[C@@H]1CCN(C(=O)N2CCCC2)C[C@@H]1N(C)c1ncnc2[nH]ccc12 | 23
33 | CSc1nccc(-c2c(-c3ccc(F)cc3)ncn2CCCN2CCOCC2)n1.Cl [SB-217146] | 0
34 | COc1cc2nccc(Nc3ccc(Oc4ccccc4)cc3)c2cc1OC.Cl [GI261656] | 0
35 | Cc1ccc(Nc2ccnc(Nc3ccc4c(c3)CS(=O)(=O)C4)n2)cc1O.Cl [GW579362] | 60
36 | Cc1nnc(-c2ccc3occ(-c4ccc(S(C)=O)cc4)c3n2)o1 (stereo not shown) | 0
37 | O=C(NOCC1CC1)c1cc(Br)c(F)c(F)c1Nc1ccc(I)cc1Cl | 6
